Test results reported in PubChem BioAssay AID652104 (National Center for Advancing Translational Sciences (NCATS), 2013).
Out of some 410,000 compounds screened, about 7,200 (1.8%) were called active. Roughly 7% stayed inconclusive and do not appear here. Calls follow the shape of the dose curve; as a rule, active = well fitted activation curve with a large enough effect; inconclusive = small, poorly fitted or top-dose-only effect, or another doubt; inactive = no such curve, though single readings can be large or run the other way. Shown is part of a subset that was picked to be rich in actives.

Experiment: qHTS of TDP-43 Inhibitors; also: nearly all actives have a fitted effect of over 50% in size; as to Growth rescue (activation): % of control where 0% means no effect
Conditions: TDP-43 expressing yeast growth rescue, BacTiter-Glo, 24 h; series mostly up to 46.1 µM
Procedure, shortened: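 In this qHTS, compounds that restore growth of yeast expressing TDP-43 appear as activators. Cells (OD600=0.02, galactose medium, raffinose-pregrown) are incubated with compound 24 hr at 30 deg C and growth is quantified by BacTiter-Glo.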
Potency is read from the fitted curve at half-maximal effect.

Potency, active:
NC(=O)c1sc2nc3c(c(-c4ccccc4)c2c1N)CCC3 28.2 µM
COCCCNC(=S)N1CCN(c2nc(-c3cccc(OC)c3)cs2)CC1 14.1 µM
COc1ccccc1N1CCN(c2ncnc3sc(C)c(-c4ccccc4)c23)CC1 17.8 µM
Cc1ccccc1S(=O)(=O)NC(=O)C1(C)CCN1C(=O)C1(c2ccc(Cl)cc2)CC1 (stereo not drawn) 28.2 µM
Cc1ccccc1OCC(=O)Nc1ccc(N2CCN(C(=O)C(C)C)CC2)c(Cl)c1 25.1 µM
COC(=O)CNC(c1ccccc1Cl)c1cc(Br)ccc1NC(=O)CCN1CCOCC1 (stereo not drawn) 17.8 µM
Cc1ccccc1-n1nnnc1SCCCC(=O)c1ccc(F)cc1 35.5 µM
CCCCCCCCCCCCN1C(=O)CSC1c1cccnc1 (stereo not drawn) 20 µM
Cc1ccc(-c2nnc(SCC(=O)N/N=C/c3cccs3)n2-c2ccc(C)cc2)cc1 22.4 µM
C=CCn1c(-c2sc(-c3ccccc3)nc2C)n[nH]c1=S 35.5 µM
Cc1cccc(N2CCN(C(=O)CCSCc3ccccc3F)CC2)c1C 20 µM
CCCCCc1ccc(-c2ccc(C(=O)O)cc2)nc1 3.16 µM
Brc1ccc(Nc2c3c(nc4ncnn24)CCC3)cc1 12.6 µM

Potency, inactive:
CCCCN(C(=O)CSCC(=O)Nc1ccc(OC)cc1)c1c(N)n(CCC)c(=O)[nH]c1=O
Cn1cc(S(=O)(=O)NC(c2ccccc2)c2ccccc2)c(=O)n(C)c1=O
Cc1ccc2nc(COc3cccc(NC(=O)c4cccc(Cl)c4)c3)cc(=O)n2c1
Cc1cccc(C(=O)N2CCc3cc(CNC(=O)Cc4ccc(F)cc4)ccc32)c1
COc1cccc(C(NC(C)=O)c2nc(-c3ccccc3OC)cs2)c1 (stereo not drawn)
CCNS(=O)(=O)c1cc(-c2nnc(Nc3cccc(C(F)(F)F)c3)c3ccccc23)ccc1C
O=C(Nc1ccc(OC(F)(F)F)cc1)C1CCCN(S(=O)(=O)c2ccc(Br)s2)C1 (stereo not drawn)
Cc1ccc(-c2nc(CSCC(=O)NC3CCN(Cc4ccccc4)CC3)c(C)o2)cc1
COc1ccc(NC(=O)c2ccc3nc(CCc4ccccc4)oc3c2)c(OC)c1
CCN(CC)S(=O)(=O)c1ccc2c(c1)N(CC(=O)NCc1ccccc1)C(=O)CS2
Cc1c(NS(=O)(=O)c2ccc(Cl)cc2)c(=O)n(-c2ccccc2)n1C
CCOc1ccc(OCCSc2nc3ccccc3n2CC(=O)O)cc1
COc1ccc(-c2cc(C(F)(F)F)n3nc(-c4ccccc4)cc3n2)cc1OC
O=C(NCc1ccc(Cl)cc1)C1CCN(S(=O)(=O)c2cccs2)CC1
Cc1cc(C)cc(OCC(=O)Nc2c(C(=O)c3ccccc3)oc3ccccc23)c1
COc1ccccc1N1CCN(C(CNC(=O)C(=O)NCc2ccc(C)cc2)c2cccnc2)CC1 (stereo not drawn)
Cc1ccc2c(c1)N(C(=O)CCC(=O)NCc1ccccc1F)CC(C)O2 (stereo not drawn)
Nc1c(C(=O)c2cccs2)sc2nsc(SCCN3CCCCC3)c12
CN(C(=O)c1ccccc1)c1nccnc1C#N
COc1nc(N=C(N)N)nc2c(C)cccc12
Cc1ccc2oc3c(c(=O)c2c1)C(c1ccc(O)cc1)N(Cc1ccc2c(c1)OCO2)C3=O (stereo not drawn)
CCc1cccc(NC(=O)Cn2nc(CC)n3c(cc4cc(C)ccc43)c2=O)c1
Cc1cc(C)cc(OC(C)C(=O)Nc2nc3c(s2)CCCC3)c1 (stereo not drawn)
COc1ccc(-c2csc(-c3c(N)c(C(=O)c4ccc(OC)c(OC)c4)n4ccccc34)n2)cc1
Cn1c(=O)sc2cc(NS(=O)(=O)c3ccc(C(C)(C)C)cc3)ccc21
O=C(NCc1ccc2c(c1)CCN2C(=O)c1ccccc1)c1ccccc1
CCOC(=O)c1ccc(NC(=O)c2ncn(-c3ccccc3)n2)cc1
O=S(=O)(c1ccccc1)N1CCC(c2ccccc2)CC1
OC(c1ccccc1)c1nc(-c2cnc3ccccc3c2)cs1 (stereo not drawn)
CCOc1ccc(N(CC)S(=O)(=O)N2CCCC(C(=O)NCc3ccc(SC)cc3)C2)cc1 (stereo not drawn)
COc1cc(C(=O)Nc2ccc(-n3c(C)nc4ccccc4c3=O)cc2)cc(OC)c1OC
COc1ccc(C(=O)N2CCC(c3nc4ccccc4o3)CC2)cc1
CC(C)(C)OC(=O)N1CCN(C(=O)c2[nH]c(C(F)(F)F)nc2-c2ccccc2)CC1
COc1ccc(-c2nc(Cn3c(=O)cc(C)c4c(C)nn(-c5ccccc5)c43)c(C)o2)cc1OC
CCCCN1CC(c2nc3ccccc3n2CCCCOc2ccc(C)cc2C)CC1=O (stereo not drawn)
Cc1nc(-c2ccc(F)cc2)c(CC(=O)N2CCN(S(=O)(=O)c3ccc(F)cc3)CC2)s1
COc1ccc(CNc2nc(-c3ccc(Cl)cc3)nn2S(=O)(=O)c2ccc(C)cc2)cc1
Cc1cn(C)c(CC(=O)NCc2ccccc2)c1C(=O)O
Cc1ccc(CSc2nc3cccnc3n2Cc2ccc(C(=O)NC3CC3)cc2)cc1
O=C(NC1CCCCC1)c1ccc(Cn2c(SCc3ccccc3)nc3cccnc32)cc1
Cc1[nH]nc(-c2ccc(OCc3cnn(-c4ccccc4)c3)cc2O)c1Oc1ccc(Cl)cc1
O=C(COC(=O)COc1cccc(F)c1)NCC1CCCCC1
CCOC(=O)N1CCN(c2cc(C)c([N+](=O)[O-])cc2F)CC1
COc1ccc(-c2noc(CSc3nnc(-c4ccccc4)n3-c3ccc(F)cc3)n2)c(OC)c1
CCOCCCNC(=O)c1c(NC(=O)Cc2coc3c(C)c(C)ccc23)sc2c1CCC2
Cc1nc2nc(SCC(=O)N(Cc3ccccc3)C(C)C)nn2c(C)c1Cc1ccccc1Cl
CN(c1ccccc1)S(=O)(=O)c1cccc(C(=O)NNC(=O)c2ccncc2)c1
CCOC(=O)c1c(NC(=O)c2cc(CC)on2)sc(C(C)=O)c1C

Growth rescue (activation), inactive:
COc1ccc(CCNS(=O)(=O)c2cccc([N+](=O)[O-])c2)cc1 -3.92% [at 1.82 µM]
CC(Cc1cccs1)NC(=O)c1cccc(Cl)c1 (stereo not drawn) -15.2% [at 0.397 µM]
